Bioassay records (PubChem)
HP1b chromo inh: HP1-beta chromodomain-methylated histone interaction inhibition; P83916; AlphaScreen HP1-beta / biotin-H3K9me3 peptide binding; Potency, µM (titrated, usually from 114 µM), inactives show top-dose activity change, negative = inhibition, actives largely listed as inhibitors; 390,000 tested, 0.56% active; AID 540317; also: potency is read from the fitted curve at half-maximal effect; nearly all actives have a fitted effect of over 70% in size
Target sequence (P83916 whole entry, looked up): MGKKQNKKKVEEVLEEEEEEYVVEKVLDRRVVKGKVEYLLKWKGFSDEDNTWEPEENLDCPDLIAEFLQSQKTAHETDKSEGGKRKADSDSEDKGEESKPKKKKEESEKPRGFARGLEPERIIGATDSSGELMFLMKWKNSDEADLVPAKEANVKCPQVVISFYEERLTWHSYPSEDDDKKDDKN
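AlphaScreen: HP1-beta (50 nM) preformed 30 min with biotin-H3(1-18)K9me3 peptide (50 nM) in PBS pH 7.4, 0.01% Tween-20. Compound added for 30 min at RT, then streptavidin donor/nickel chelate acceptor beads (10 ug/mL) for 30 min.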
G9a block: G9a (human) methyltransferase inhibition. Q96KQ7. G9a H3K9 monomethylation, AlphaScreen, 2 h. Potency, µM (highest dose often 102 µM), for the others: at the highest dose activity, negative = inhibition, usual class: inhibitors. 350,000 tested, 8.8% active; also: potency is read from the fitted curve at half-maximal effect; % is scaled to controls: 0 for no effect and ±100 for the full control effect; nearly all actives have a fitted effect of over 75% in size
Target sequence (Q96KQ7 913-1193 limits assumed): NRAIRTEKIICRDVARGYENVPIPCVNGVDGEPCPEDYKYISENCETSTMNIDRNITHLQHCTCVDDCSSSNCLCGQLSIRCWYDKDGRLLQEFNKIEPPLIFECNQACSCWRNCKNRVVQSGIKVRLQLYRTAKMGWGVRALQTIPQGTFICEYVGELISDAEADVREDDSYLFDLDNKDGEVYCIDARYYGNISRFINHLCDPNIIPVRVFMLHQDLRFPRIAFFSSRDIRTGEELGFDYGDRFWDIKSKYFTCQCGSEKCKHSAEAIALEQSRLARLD
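Using a bead-based AlphaScreen, monomethylated H3K9 product from 2 h room-temperature reactions (G9a 20 nM, peptide 500 nM, SAM 20 uM) was detected with 0.5 ug/mL rabbit anti-H3K9me1 antibody.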
L3MBTL1 inh: L3MBTL1 (human) inhibition; Q9Y468; AlphaScreen L3MBTL1–H3K9me1 peptide binding; Potency, µM (series often up to 57.1 µM), for the others: at the highest dose activity, negative = inhibition, hits mostly inhibitors; 230,000 tested, 0.66% active; also: potency is read from the fitted curve at half-maximal effect; % is scaled to controls: 0 for no effect and ±100 for the full control effect; nearly all actives have a fitted effect of over 60% in size
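Read-out is AlphaScreen signal from streptavidin donor and nickel chelate acceptor beads (10 ug/mL final each) bridging L3MBTL1 (50 nM) and biotinylated K9-monomethylated H3(1-15) peptide (75 nM), after 30 min compound exposure at room temperature.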
JMJD2A Tudor inh: JMJD2A Tudor domain (human) inhibition. O75164. 390,000 tested, 4.4% active. AlphaScreen JMJD2A-Tudor / H3K4me3 peptide binding. AID 504339. Potency, µM (top dose mostly 114 µM), for inactives: top-dose activity change, negative = inhibition, most hits filed as inhibitors; also: potency is read from the fitted curve at half-maximal effect; % is scaled to controls: 0 for no effect and ±100 for the full control effect; nearly all actives have a fitted effect of over 50% in size
BAZ2B inh: blocks human BAZ2B; AlphaScreen BAZ2B-H3K14Ac peptide displacement; Potency, µM (doses to about 114 µM), for inactives: at the highest dose activity change, negative = inhibition, usual class: inhibitors; AID 504333; Q9UIF8; 360,000 tested, 4.4% active; also: potency is read from the fitted curve at half-maximal effect; % is scaled to controls: 0 for no effect and ±100 for the full control effect; nearly all actives have a fitted effect of over 60% in size
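BAZ2B 50 nM plus b-H3(5-23)K14Ac 50 nM, PBS pH 7.4/0.01% Tween-20, 30 min RT; compound added (max 110 uM), 30 min RT; streptavidin donor/Ni-chelate acceptor beads 10 ug/mL final, 20 min dark; AlphaScreen read.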
PI5P4Ka inh: PI5P4K alpha (human) kinase inhibition | P48426 | PI5P4Kalpha enzyme, ADP-Glo luminescence, 60 min; active compounds read low | max response, % | 330,000 tested, 1.2% active | AID 652105; active = max response of -50% or lower; inconclusive = between -30% and -50%; inactive = -30% or higher; also: value at the top dose of about 77 µM; % is scaled to controls: 0 for no effect and ±100 for the full control effect
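Luminescence from ADP-Glo served as readout of PI5P4Kalpha activity in a qHTS format. Reaction: enzyme, substrate, compound, ATP at 5 microM final, 60 min at RT.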
* = called active by the depositor; ? = inconclusive; . = no result shown; [ ] = remark or other dose. The list is not random: actives were taken first. Their share in the collection is about 11%. Unless noted, calls follow the shape of the dose curve; as a rule, active = well fitted inhibition curve with a large enough effect; inconclusive = small, poorly fitted or top-dose-only effect; inactive = no such curve, though single readings can be large or run the other way.

SMILES	HP1b chromo inh	G9a block	L3MBTL1 inh	JMJD2A Tudor inh	BAZ2B inh	PI5P4Ka inh
Cc1cccc(N2CCN(C(=O)c3ccc4c(c3)OCCO4)CC2C)c1 (stereo unspecified)	14%	-27%	-17%	-9%	.	1
CC1=NN(c2ccc(C(=O)O)c(N)c2)C(=O)C1	71µM*	4.5µM*	.	50µM*	40µM*	-2
Cc1ccc(C2=NN(C(=O)CCl)C(c3ccco3)C2)o1 (stereo unspecified)	?	40µM*	.	-18%	-23%	2
COc1ccccc1CNC(=O)CCNC(=O)Cn1cnc2ccccc2c1=O	41%	-1%[2.33 µM]	1%	1%	7%	6
O=C(O)c1cccc(N/N=C/c2ccc(-c3ccccc3)cc2)c1	15%	25µM*	.	-29%	.	1
O=c1cc(-c2ccccc2)[nH]c2[nH]n(-c3ccccc3)c(=O)c12	-8%	45µM*	-4%	-31%	?	.
O=C(CCN1C(=O)/C(=C/c2ccccc2Cl)SC1=S)Nc1ccccc1C(=O)O	-10%	25%[2.33 µM]	.	?	35µM*	-28
COc1cc(C(CCN2CCCCC2)c2c(OC)cc(OC)c3c(C)cc(=O)oc23)cc(OC)c1OC (stereo unspecified)	14%	26%[59 µM]	.	-20%	-13%	0
COc1cc(NC2c3ccccc3C(=O)N2Cc2ccc3c(c2)OCO3)cc(OC)c1 (stereo unspecified)	-9%	50µM*	.	?	?	-1
Cc1cc(C)nc(SCC(=O)O)n1	37%	-14%	1%	-14%	-107%	1
COCCNc1nc(-c2ccccc2Cl)nc2ccccc12	.	16%[0.501 µM]	.	.	.	.
O=C(N/N=C/c1ccc([N+](=O)[O-])cc1)c1cccc(N2CCCC2=O)c1	11%	?	.	-10%	79µM*	1
CN(C(=O)CSc1nc2ccc(NC(=O)COc3ccccc3Cl)cc2s1)c1ccccc1	38%	-21%[59 µM]	.	-3%	0%	.
CCn1c(-c2csc(-c3ccc(Cl)cc3)n2)n[nH]c1=S	50%	?	.	-3%	6%	0
COc1ccc(OC)c(S(=O)(=O)N2CC=C(c3c(C)n(CC(=O)N4CCCC4)c4ccccc34)CC2)c1	19%	?	.	-28%	?	.
Cc1ccc(-n2c(SCn3nnc4ccccc4c3=O)nnc2-c2cccnc2)c(C)c1	23%	3%[59 µM]	-6%	-17%	12%	.
Cc1ccc2nc(N(Cc3cccnc3)C(=O)C3CCCCC3)sc2c1	33%	9%[59 µM]	.	-9%	-13%	.
COc1ccc(-c2csc(/C(C#N)=C\c3ccc(O)c([N+](=O)[O-])c3)n2)cc1OC	?	.	-15%	13µM*	11µM*	?
CN(CC(=O)Nc1ccc(Cl)cc1)C1CCCCC1	29%	12%	3%	0%	-2%	5
Cc1ccccc1Cn1c2ccccc2c2cnn(CC(=O)NCCc3ccccc3)c(=O)c21	12%	-5%[59 µM]	.	-7%	-2%	.
O=C(COc1ccc2c(c1)OCO2)Nc1nnc(Cc2ccccc2)s1	?	18µM*	.	-16%	-9%	?
Cc1ccc2cc(CN(CCN3CCOCC3)Cc3nnnn3Cc3ccco3)c(=O)[nH]c2c1C	38%	56µM*	5%	-7%	7%	-2
Cc1cc(C)cc(NC(=O)CSc2nnc(CNC(=O)c3c(F)cccc3Cl)o2)c1	68%	39%[59 µM]	.	-9%	36%	.
CN(C)c1ccc(-c2ccc3ncnc(NC4CC4)c3c2)cc1	.	1%[0.501 µM]	.	.	.	.
Cc1ccccc1OCC(=O)Nc1ccccc1-c1ccccc1NC(=O)COc1ccccc1C	17%	50µM*	-4%	-10%	-8%	-2
CCN(CC)c1ccc(NC(=O)CN2CCN(c3ccccc3F)CC2)cc1	50µM*	8.9µM*	?	56µM*	40µM*	1
CCN(CC)c1ccc(NC(=O)CN2CCN(c3ccccc3OC)CC2)cc1	-18%	?	.	45µM*	35µM*	.
